Measurements taken from publication PMC7862700, “An all-to-all approach to the identification of sequence-specific readers for epigenetic DNA modifications on cytosine”.

Legend:
Assay in all cases: DAPPL (digital affinity profiling via proximity ligation, sequencing); 10 mM Tris-HCl pH 7.5, 50 mM NaCl, 1 mM DTT, 4% glycerol, room temperature, 30 min; GST-TFs on glutathione beads, 16-mer random dsDNA library, 0.1% formaldehyde crosslink after washing; high values mean tight binding
Settings in all cases: protein: recombinant; tags: N-terminal GST; dsDNA, one strand shown
ELK1 = target: T1, ELK1 (Homo sapiens, UniProt P19419 1-428)
T1 sequence: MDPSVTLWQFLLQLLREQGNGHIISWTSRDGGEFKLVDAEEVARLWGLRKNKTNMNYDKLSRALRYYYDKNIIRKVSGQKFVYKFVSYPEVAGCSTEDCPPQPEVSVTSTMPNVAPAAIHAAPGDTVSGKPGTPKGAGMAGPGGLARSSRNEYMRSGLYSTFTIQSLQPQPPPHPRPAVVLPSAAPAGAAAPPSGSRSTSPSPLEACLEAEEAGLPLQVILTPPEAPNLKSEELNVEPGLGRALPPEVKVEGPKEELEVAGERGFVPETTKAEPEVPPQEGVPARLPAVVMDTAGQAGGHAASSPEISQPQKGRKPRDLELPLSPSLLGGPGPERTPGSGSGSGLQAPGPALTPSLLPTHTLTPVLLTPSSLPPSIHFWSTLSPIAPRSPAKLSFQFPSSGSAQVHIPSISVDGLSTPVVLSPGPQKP
Procedure, shortened: (§1)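 Yeast served to express human transcription factors as GST fusions, which were then captured on glutathione beads and labelled with DNA barcodes. Pooled with a tag-only sample, they were incubated with 200 nmole of a 16-mer random double-stranded DNA library for 30 min at room temperature in Tris/NaCl/DTT/glycerol buffer, washed, crosslinked with 0.1% formaldehyde, ligated by proximity, amplified by PCR and sequenced. Dividing each hexamer's read frequency for a factor by its frequency for the tag-only sample gives the binding signal.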

GABPA = target: T2, GABPA (Homo sapiens, UniProt Q06546 1-454)
T2 sequence: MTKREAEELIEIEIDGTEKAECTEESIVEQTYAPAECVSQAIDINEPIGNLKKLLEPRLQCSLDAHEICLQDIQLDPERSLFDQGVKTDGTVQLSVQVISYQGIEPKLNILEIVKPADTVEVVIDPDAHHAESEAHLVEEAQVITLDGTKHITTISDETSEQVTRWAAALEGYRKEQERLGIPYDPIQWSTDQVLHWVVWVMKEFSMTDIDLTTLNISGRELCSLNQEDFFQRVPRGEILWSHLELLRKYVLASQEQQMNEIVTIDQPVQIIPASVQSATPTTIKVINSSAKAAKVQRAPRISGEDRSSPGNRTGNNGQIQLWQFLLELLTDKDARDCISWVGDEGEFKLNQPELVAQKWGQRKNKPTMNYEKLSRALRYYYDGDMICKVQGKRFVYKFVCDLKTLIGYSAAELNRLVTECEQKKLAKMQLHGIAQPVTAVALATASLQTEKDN
Procedure, shortened: as §1

ERG = target: T3, ERG (Homo sapiens, UniProt P11308 1-479)
T3 sequence: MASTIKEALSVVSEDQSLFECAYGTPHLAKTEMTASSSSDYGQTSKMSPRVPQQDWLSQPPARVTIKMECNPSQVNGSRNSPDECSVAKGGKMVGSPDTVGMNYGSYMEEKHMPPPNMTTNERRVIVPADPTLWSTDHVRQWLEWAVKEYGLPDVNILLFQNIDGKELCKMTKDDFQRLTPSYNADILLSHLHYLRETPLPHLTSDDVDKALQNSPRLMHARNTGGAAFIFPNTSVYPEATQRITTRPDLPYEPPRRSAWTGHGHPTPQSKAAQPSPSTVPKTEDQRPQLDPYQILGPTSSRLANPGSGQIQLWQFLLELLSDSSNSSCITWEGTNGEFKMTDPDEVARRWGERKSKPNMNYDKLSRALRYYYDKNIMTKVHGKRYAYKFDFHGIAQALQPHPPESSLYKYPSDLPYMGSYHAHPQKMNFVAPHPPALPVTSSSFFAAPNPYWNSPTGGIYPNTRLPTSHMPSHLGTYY
Procedure, shortened: as §1

ELF1 = ELF1 (Homo sapiens, UniProt P32519 1-619)
Sequence of ELF1 (P32519 whole entry): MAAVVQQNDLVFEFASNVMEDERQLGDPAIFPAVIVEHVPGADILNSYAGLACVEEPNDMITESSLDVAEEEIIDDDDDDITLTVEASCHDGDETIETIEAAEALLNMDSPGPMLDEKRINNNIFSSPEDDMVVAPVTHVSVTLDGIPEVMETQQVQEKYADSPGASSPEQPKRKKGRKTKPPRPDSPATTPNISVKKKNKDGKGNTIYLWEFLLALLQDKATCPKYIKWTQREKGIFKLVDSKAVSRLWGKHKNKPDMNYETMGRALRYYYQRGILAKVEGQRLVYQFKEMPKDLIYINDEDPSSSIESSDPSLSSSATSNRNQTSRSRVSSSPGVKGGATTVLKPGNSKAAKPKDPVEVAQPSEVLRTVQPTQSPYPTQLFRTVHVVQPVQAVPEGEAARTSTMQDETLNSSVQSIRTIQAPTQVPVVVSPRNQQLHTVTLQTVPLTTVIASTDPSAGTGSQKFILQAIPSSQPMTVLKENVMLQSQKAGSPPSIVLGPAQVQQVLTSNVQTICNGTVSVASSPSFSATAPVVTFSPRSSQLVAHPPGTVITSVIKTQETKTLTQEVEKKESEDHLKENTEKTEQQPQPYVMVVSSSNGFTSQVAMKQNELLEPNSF
Procedure, shortened: as §1

EHF = target: T4, EHF (Homo sapiens, UniProt Q9NZC4 1-300)
T4 sequence: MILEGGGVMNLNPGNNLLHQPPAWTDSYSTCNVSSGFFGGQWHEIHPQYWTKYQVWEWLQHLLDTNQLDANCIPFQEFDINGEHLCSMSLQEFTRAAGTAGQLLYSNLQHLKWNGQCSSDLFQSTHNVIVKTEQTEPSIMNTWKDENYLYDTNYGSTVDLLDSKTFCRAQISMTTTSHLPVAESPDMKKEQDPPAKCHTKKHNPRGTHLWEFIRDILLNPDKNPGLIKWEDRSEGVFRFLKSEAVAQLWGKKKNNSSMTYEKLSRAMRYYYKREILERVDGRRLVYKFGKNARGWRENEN
Procedure, shortened: as §1

SPIB = SPIB (Homo sapiens, UniProt Q01892 1-262)
Sequence of SPIB (Q01892 whole entry): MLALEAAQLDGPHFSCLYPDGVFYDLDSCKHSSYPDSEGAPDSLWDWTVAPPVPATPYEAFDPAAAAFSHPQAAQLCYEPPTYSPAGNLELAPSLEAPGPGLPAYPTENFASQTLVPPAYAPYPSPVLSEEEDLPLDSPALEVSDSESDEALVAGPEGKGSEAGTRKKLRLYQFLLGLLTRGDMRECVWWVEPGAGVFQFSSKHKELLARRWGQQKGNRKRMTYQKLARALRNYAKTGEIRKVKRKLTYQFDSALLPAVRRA
Procedure, shortened: as §1

ETV5 = ETV5 (Homo sapiens, UniProt P41161 1-510)
Sequence of ETV5 (P41161 whole entry): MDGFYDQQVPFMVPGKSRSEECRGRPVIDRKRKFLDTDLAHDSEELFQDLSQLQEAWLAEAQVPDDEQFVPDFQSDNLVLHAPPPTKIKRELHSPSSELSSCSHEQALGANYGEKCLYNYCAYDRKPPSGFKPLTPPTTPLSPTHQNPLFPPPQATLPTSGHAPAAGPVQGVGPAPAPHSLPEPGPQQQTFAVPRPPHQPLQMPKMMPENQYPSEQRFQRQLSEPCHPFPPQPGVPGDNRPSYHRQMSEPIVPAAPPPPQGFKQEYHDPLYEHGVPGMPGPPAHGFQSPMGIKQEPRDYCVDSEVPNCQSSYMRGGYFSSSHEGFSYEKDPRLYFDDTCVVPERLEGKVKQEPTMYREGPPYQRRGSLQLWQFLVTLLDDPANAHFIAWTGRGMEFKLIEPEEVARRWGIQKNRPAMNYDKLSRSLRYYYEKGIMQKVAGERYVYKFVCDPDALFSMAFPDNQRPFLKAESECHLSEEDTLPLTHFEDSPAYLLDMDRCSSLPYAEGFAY
Procedure, shortened: as §1

ELF4 = ELF4 (Homo sapiens, UniProt Q99607 1-663)
Sequence of ELF4 (Q99607 whole entry): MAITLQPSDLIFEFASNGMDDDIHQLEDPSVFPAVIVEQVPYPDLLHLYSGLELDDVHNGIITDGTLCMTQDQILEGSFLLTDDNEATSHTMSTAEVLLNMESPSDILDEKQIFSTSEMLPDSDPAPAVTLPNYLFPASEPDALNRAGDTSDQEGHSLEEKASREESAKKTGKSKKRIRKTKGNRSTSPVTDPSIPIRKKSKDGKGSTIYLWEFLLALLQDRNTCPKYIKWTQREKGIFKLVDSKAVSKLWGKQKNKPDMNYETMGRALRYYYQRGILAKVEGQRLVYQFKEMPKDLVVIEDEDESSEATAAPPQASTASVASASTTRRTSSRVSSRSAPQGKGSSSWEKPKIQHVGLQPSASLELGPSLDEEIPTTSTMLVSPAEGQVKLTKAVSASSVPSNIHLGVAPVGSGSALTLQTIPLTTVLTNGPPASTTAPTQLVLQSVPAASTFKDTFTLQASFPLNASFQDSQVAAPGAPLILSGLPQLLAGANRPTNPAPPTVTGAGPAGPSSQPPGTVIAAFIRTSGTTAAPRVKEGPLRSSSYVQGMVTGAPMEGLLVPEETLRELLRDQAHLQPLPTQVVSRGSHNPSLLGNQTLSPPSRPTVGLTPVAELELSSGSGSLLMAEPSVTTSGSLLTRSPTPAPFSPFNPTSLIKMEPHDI
Procedure, shortened: as §1

ELK4 = target: T5, ELK4 (Homo sapiens, UniProt P28324-2 1-405)
T5 sequence: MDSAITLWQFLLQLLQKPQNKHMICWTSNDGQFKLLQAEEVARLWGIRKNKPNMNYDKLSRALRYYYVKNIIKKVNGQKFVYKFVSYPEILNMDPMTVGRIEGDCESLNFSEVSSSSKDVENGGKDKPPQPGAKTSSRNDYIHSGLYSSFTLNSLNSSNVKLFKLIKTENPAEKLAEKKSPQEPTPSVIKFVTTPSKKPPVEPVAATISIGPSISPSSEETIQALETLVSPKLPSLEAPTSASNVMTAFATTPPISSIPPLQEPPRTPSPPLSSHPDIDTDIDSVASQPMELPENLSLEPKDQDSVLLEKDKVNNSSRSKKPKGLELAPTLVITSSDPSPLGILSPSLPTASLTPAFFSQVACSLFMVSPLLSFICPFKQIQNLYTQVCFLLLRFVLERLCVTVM
Procedure, shortened: as §1

ETV2 = target: T6, ETV2 (Homo sapiens, UniProt O00321 1-342)
T6 sequence: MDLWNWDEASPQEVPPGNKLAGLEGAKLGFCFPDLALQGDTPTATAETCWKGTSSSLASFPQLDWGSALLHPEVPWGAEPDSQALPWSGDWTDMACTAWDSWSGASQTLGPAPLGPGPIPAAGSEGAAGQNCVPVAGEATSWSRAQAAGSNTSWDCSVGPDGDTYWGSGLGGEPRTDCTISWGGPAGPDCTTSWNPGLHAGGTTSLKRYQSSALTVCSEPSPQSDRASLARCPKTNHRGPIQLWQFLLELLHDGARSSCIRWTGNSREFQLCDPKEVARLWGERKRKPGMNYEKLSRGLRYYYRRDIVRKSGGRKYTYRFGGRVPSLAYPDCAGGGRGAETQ
Procedure, shortened: as §1

ELF3 = target: T7, ELF3 (Homo sapiens, UniProt P78545 1-371)
T7 sequence: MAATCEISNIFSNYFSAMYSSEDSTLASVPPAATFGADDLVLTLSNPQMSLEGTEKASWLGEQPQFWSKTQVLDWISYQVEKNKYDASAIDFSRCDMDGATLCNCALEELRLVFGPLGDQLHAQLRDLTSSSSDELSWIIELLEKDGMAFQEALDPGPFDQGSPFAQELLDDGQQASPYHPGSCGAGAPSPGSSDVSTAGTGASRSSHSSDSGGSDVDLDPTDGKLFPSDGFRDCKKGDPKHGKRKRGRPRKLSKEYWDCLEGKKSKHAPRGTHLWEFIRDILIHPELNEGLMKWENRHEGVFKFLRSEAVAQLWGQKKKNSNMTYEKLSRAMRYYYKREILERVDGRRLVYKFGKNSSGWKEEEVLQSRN
Procedure, shortened: as §1

ETV1 = ETV1 (Homo sapiens, UniProt P50549 1-477)
Sequence of ETV1 (P50549 whole entry): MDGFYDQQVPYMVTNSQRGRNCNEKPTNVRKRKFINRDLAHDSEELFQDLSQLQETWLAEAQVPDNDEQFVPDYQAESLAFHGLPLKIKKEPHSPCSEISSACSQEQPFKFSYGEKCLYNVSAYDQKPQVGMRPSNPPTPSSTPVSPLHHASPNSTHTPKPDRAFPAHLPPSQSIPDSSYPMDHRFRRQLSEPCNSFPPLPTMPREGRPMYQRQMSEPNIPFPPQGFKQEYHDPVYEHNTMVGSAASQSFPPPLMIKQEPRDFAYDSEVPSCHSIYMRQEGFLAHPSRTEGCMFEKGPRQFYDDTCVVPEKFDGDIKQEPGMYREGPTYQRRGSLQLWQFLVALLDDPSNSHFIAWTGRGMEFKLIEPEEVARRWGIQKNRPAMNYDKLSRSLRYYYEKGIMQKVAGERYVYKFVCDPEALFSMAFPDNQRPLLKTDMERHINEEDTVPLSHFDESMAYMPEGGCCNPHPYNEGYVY
Procedure, shortened: as §1

ERF = target: T8, ERF (Homo sapiens, UniProt P50548 1-548)
T8 sequence: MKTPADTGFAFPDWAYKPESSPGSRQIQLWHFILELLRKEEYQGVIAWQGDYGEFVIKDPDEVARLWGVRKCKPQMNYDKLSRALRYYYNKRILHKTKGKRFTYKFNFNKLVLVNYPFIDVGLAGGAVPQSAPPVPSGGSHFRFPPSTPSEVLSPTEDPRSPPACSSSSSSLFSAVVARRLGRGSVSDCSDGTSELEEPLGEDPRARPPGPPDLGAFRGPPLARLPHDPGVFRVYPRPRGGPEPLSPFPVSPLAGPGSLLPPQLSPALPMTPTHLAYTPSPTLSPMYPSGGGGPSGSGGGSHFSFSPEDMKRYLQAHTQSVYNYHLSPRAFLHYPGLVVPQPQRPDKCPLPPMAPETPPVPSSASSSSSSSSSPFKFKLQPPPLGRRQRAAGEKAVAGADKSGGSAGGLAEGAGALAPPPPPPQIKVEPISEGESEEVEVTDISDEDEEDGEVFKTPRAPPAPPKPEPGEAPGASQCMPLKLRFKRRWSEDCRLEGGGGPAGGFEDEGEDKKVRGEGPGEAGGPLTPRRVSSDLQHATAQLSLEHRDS
Procedure, shortened: as §1

ETV3L = target: T9, ETV3L (Homo sapiens, UniProt Q6ZN32 1-361)
T9 sequence: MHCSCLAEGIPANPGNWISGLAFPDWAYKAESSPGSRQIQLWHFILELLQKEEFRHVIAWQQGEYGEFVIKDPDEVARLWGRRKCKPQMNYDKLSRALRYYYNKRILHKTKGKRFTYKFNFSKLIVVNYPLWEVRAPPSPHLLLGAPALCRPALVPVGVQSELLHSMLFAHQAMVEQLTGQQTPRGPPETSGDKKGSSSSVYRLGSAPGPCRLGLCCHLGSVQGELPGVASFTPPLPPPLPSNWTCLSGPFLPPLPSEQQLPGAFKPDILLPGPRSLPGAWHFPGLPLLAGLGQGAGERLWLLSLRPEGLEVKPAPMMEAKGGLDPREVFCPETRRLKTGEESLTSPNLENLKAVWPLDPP
Procedure, shortened: as §1

ETS2 = target: T10, ETS2 (Homo sapiens, UniProt P15036 1-469)
T10 sequence: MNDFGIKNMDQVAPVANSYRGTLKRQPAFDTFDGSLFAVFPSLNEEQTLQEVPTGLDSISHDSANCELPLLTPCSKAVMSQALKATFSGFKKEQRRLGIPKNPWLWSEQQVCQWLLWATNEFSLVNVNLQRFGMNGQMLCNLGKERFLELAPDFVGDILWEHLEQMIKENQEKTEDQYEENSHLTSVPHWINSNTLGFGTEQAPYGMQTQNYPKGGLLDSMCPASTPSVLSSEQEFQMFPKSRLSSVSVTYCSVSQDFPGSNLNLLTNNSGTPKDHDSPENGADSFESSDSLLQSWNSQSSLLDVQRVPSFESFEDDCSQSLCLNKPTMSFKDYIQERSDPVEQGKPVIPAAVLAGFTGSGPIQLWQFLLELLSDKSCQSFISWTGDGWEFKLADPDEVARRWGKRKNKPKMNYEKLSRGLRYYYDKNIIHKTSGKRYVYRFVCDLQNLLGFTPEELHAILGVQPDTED
Procedure, shortened: as §1

SPDEF = target: T11, SPDEF (Homo sapiens, UniProt O95238 1-335)
T11 sequence: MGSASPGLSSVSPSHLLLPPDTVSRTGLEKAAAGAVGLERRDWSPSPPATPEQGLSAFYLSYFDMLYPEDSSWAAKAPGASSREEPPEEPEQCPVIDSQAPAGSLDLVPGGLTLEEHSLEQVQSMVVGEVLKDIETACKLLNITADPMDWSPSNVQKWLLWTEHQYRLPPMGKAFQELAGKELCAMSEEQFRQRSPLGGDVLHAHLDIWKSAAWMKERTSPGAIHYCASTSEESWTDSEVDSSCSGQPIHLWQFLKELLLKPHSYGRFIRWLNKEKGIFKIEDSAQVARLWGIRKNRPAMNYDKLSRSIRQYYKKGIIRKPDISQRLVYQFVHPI
Procedure, shortened: as §1

ETV7 = target: T12, ETV7 (Homo sapiens, UniProt Q9Y603 1-341)
T12 sequence: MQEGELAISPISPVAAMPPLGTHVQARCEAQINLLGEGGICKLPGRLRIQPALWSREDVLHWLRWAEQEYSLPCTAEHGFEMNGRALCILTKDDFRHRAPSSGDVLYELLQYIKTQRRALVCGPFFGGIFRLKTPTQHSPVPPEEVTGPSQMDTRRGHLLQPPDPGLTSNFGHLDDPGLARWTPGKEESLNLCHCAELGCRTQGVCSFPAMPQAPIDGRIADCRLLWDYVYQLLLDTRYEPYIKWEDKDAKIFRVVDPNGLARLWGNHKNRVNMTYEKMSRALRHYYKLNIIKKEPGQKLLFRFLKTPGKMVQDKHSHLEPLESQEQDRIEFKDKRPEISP
Procedure, shortened: as §1

ETV3 = target: T13, ETV3 (Homo sapiens, UniProt P41162-2 1-143)
T13 sequence: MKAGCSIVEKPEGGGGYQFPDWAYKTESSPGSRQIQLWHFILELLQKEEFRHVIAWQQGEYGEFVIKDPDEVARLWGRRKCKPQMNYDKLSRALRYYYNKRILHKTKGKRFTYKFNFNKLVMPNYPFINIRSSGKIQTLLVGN
Procedure, shortened: as §1

ETV6 = ETV6 (Homo sapiens, UniProt P41212 1-452)
Sequence of ETV6 (P41212 whole entry): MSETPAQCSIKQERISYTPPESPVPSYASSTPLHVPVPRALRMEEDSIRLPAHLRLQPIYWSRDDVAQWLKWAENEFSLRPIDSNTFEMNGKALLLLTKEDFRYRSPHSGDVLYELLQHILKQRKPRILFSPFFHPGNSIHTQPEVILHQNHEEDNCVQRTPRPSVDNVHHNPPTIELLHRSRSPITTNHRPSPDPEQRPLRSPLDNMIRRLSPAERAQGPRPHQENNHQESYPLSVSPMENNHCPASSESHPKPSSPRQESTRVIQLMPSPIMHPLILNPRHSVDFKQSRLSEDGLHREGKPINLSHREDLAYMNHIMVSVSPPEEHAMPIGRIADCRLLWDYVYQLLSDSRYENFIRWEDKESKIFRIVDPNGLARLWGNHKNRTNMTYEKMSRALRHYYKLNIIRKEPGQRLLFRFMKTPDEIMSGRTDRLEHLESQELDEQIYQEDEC
Procedure, shortened: as §1

TATGTC
binding signal (ELK1): 1.05 fold enrichment (6-mer frequency, TF over GST control)
binding signal (GABPA): 1.17 fold enrichment (6-mer frequency, TF over GST control)
binding signal (ERG): 1.08 fold enrichment (6-mer frequency, TF over GST control)
binding signal (ELF1): 1.11 fold enrichment (6-mer frequency, TF over GST control)
binding signal (EHF): 1.02 fold enrichment (6-mer frequency, TF over GST control)
binding signal (SPIB): 1.16 fold enrichment (6-mer frequency, TF over GST control)
binding signal (ETV5): 1.07 fold enrichment (6-mer frequency, TF over GST control)
binding signal (ELF4): 1.14 fold enrichment (6-mer frequency, TF over GST control)
binding signal (ELK4): 1.05 fold enrichment (6-mer frequency, TF over GST control)
binding signal (ETV2): 1.02 fold enrichment (6-mer frequency, TF over GST control)
binding signal (ELF3): 1.06 fold enrichment (6-mer frequency, TF over GST control)
binding signal (ETV1): 1.05 fold enrichment (6-mer frequency, TF over GST control)
binding signal (ERF): 1.08 fold enrichment (6-mer frequency, TF over GST control)
binding signal (ETV3L): 1.16 fold enrichment (6-mer frequency, TF over GST control)
binding signal (ETS2): 1.13 fold enrichment (6-mer frequency, TF over GST control)
binding signal (SPDEF): 1.14 fold enrichment (6-mer frequency, TF over GST control)
binding signal (ETV7): 1.06 fold enrichment (6-mer frequency, TF over GST control)
binding signal (ETV3): 1.13 fold enrichment (6-mer frequency, TF over GST control)
binding signal (ETV6): 1.07 fold enrichment (6-mer frequency, TF over GST control)
